Shown are actives, neighbours in structure and some others; about 1.7% of the full set was active somewhere.
GLP1R ag: activates the human GLP-1 receptor | Potency, µM (top dose mostly 45.6 µM), actives largely listed as activators | 380,000 compounds, 0.007% hits | HEK293 GLP-1R CRE-luciferase, luminescence, 4-6 h; cells express a hypersensitive GLP-1R form | P43220
GLP1R cytotox: cytotoxic in the GLP-1 receptor inverse agonist counter-screen. 410,000 compounds, 0.13% hits. AID 624418. HEK293 cAMP-luciferase reporter cells, luminescence, 24 h. Potency, µM (highest dose often 38.3 µM), most hits filed as inhibitors;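 further: loss of luciferase light is scored as toxicity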
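Compound-treated cells are incubated 24 hr at 37 deg C under 5% CO2 after a 12 hour attachment period, then luciferase detection reagent is added and luminescence is measured following 12 min at room temperature; lowered signal indicates toxicity.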
PTHR1 ag: PTHR1 (human) receptor agonism | Q03431 | Potency, µM (highest dose often 115 µM), most hits filed as activators | HEK293 GP2 PTHR1 cells, GloSensor cAMP luminescence, 1 h | 410,000 compounds, 0.075% hits; further: nearly all actives have a fitted effect of over 55% in size
Target sequence (Q03431 whole entry, looked up): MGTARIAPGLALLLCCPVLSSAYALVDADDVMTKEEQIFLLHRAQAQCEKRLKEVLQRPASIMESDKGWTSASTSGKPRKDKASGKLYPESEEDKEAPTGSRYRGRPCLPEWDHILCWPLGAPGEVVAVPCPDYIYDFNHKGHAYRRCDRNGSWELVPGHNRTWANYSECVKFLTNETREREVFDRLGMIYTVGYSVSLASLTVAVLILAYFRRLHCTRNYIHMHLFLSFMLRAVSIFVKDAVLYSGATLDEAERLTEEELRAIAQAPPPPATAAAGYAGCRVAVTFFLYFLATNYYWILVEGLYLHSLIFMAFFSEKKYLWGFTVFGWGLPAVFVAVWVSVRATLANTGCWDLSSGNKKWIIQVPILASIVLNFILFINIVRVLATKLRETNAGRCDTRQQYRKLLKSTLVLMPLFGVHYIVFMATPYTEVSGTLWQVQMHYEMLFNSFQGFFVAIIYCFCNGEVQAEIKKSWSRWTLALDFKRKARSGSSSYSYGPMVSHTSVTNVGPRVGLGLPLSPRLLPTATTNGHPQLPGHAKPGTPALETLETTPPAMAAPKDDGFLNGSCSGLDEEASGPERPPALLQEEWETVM
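HEK-293-derived GP2 cells expressing PTHR1 and a GloSensor cAMP reporter, 3,000/well, plated overnight, given luciferin plus IBMX (each 0.5 mM as added) for 1 h at 37 °C, then compound for 1 h at 37 °C. Luminescence was read after 15 min at room temperature.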
GLP1R inv ag: GLP-1 receptor (human) inverse agonism. P43220. HEK293 GLP-1R CRE-luciferase, luminescence, 24 h; GLP-1R form is constitutively active. Potency, µM (top dose mostly 38.3 µM), actives largely listed as inhibitors. 410,000 compounds, 1.6% hits. AID 624417; further: nearly all actives have a fitted effect of over 55% in size
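Cells are plated, allowed 12 hours at 37 deg C, then treated with compounds for 24 hr before luciferase detection reagent is added and luminescence is read after 12 min at room temperature. The HEK293 line carries constitutively active GLP-1R with a cAMP-responsive reporter.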
Each line names hits and unclear results; the compound was inactive in the other large screens. The call rests on the fitted dose curve; in most records, active means well fitted curve in the direction sought with a large enough effect; inconclusive means small, poorly fitted or top-dose-only effect, or another doubt; inactive means no such curve, though single readings can be large; an effect the other way counts as inactive or inconclusive.

COc1ccc(CCNC(=O)c2c(C)nn(-c3ccc(F)cc3)c2-n2cccc2)c(OC)c1OC	GLP1R inv ag inconclusive
CCN1CCN(C(=O)c2cnn3c(C(F)F)cc(-c4ccc(C)cc4)nc23)CC1	GLP1R inv ag inconclusive
CC(=O)O[C@@H]1[C@@H](O)[C@@H](O)[C@H](Oc2c(-c3ccc(O)cc3)oc3c(CC=C(C)C)c(O)cc(O)c3c2=O)O[C@H]1C	none
Cc1ccc(Cn2c(C(=O)O)c(CNCc3ccc(OC(C)C)cc3)c3ccc(C)cc32)cc1	GLP1R cytotox inconclusive, GLP1R inv ag 13µM
Cc1ccc(C(=O)N2c3ccccc3N(Cc3ccccc3)C(=O)C2(C)C)cc1	GLP1R inv ag 11.2µM
O=C(NC1CCCc2c1cnn2-c1ccccc1F)c1ccccc1N1CCOCC1 (centres undefined)	GLP1R inv ag 7.9µM
COc1ccc(-c2cccc(NC(=O)c3ccco3)c2)nn1	none
COc1ccc(CNC(=O)c2ccc(NC(=O)N3CCCCc4ccccc43)cc2)c(OC)c1	GLP1R inv ag 11µM (no result: GLP1R ag)
CC1CCN(C(=O)Cn2cc(SCC(=O)NCc3ccccc3Cl)c3ccccc32)CC1	GLP1R inv ag 10µM (no result: GLP1R ag)
CN1CCN(c2ccc3c(c2)C2CC3CCN2C(=O)OCc2ccccc2)CC1 (centres undefined)	GLP1R inv ag 10µM
CN(C)CCN(C(=O)c1cccc2ccccc12)c1nc2cc3c(cc2s1)OCO3	GLP1R inv ag 10µM
Cc1c(C(=O)N2CCN(C(c3ccccc3)c3ccccc3)CC2)oc2ccccc12	GLP1R inv ag 4.47µM
CCOC(=O)N1CCN(C(=O)C[C@@H]2C[C@@]3(C(=O)OC)CCCCC=C3N(Cc3ccc(Cl)cc3Cl)C2=O)CC1	GLP1R inv ag 11µM
Cc1nn(C(C)(C)C)c(OC(=O)c2ccc3c(c2)OCO3)c1S(=O)(=O)c1ccccc1	GLP1R inv ag 10µM
O=C(COc1ccccc1-c1ccccc1)N/N=C/c1ccc2ccccc2c1	GLP1R cytotox inconclusive, GLP1R inv ag 1µM
CC(C)c1ccc(NC(=O)CN2C(=O)COc3ccc(S(=O)(=O)N4CCCCC4)cc32)cc1	GLP1R inv ag inconclusive (no result: GLP1R ag)
O=C(CCSc1nc(-c2ccccc2)c(-c2ccccc2)o1)N1CCCCC1	GLP1R inv ag inconclusive
CC1(C)CC(NC(=O)N2c3ccccc3Sc3ccccc32)CC(C)(C)N1	GLP1R cytotox inconclusive, GLP1R inv ag 5µM
Cc1ccc(CSc2cn(CC(=O)N3CCCC3)c3ccccc23)cc1	GLP1R inv ag inconclusive (no result: GLP1R ag)
Cc1sc(NC(=O)c2ccco2)c(C(c2cccnc2)N2CCC(C)CC2)c1C (centres undefined)	GLP1R inv ag 8.91µM
Cc1ccccc1Nc1nc2ccccc2s1	GLP1R inv ag 11µM
CCSc1ncc(Cl)c(C(=O)N(Cc2ccccc2)Cc2ccco2)n1	GLP1R inv ag 10µM (no result: GLP1R ag)
CCOC(=O)[C@H](CCc1ccccc1)N[C@H]1CCCN2CCC[C@@H](C(=O)O)N2C1=O	none (no result: GLP1R cytotox, PTHR1 ag, GLP1R inv ag)
Cc1cc(C)cc(-n2c(C)cc(/C=N/NC(=O)CN(c3c(C)cccc3C)S(C)(=O)=O)c2C)c1	GLP1R inv ag inconclusive
COc1cccc(Cn2c(SCC(=O)N(C)c3ccccc3)nc3ccccc32)c1	GLP1R inv ag inconclusive (no result: GLP1R ag)
Cc1cc(C)c(NC(=O)C2CCN(c3nnc(C)c4c(C)n(-c5ccccc5)nc34)CC2)c(C)c1	none (no result: GLP1R ag)
Cc1onc(-c2ccccc2Cl)c1C(=O)NCc1nc(-c2ccc(C(F)(F)F)cc2)no1	GLP1R inv ag 10µM
O=C(Nc1cccc(C(=O)O)c1)Nc1ccccc1Cl	GLP1R inv ag 4.5µM
O=C(O)CNC(=O)CNC(=O)CNC(=O)CSC(=O)c1ccccc1	none (no result: GLP1R cytotox, PTHR1 ag, GLP1R inv ag)
CCOc1cccc2sc(N(CCCN(C)C)C(=O)c3ccc(S(=O)(=O)N(C)Cc4ccccc4)cc3)nc12	GLP1R cytotox inconclusive, GLP1R inv ag inconclusive
COc1ccnc(CSC(N)=Nc2ccccc2C(F)(F)F)c1	none
CC1S/C(=N\N=C\c2cccc([N+](=O)[O-])c2)N(C(C)(C)C)C1=O (centres undefined)	GLP1R inv ag 3.5µM
CCOC(=O)c1cc(-c2cccs2)nc2c1c(C)nn2-c1ccccn1	GLP1R cytotox 3.5µM, GLP1R inv ag inconclusive
CCn1ccc2cc(S(=O)(=O)N3CCCN(C(=O)NCCOC)CC3)ccc21	none
O=C1C(c2cccc(Br)c2)N(CCc2ccccc2)C(=O)CN1C1CCCCC1 (centres undefined)	PTHR1 ag inconclusive (no result: GLP1R ag)
Cc1ccc(C)c(SCC(=O)OC/C(O)=C(\C#N)c2nc3ccccc3[nH]2)c1	GLP1R cytotox inconclusive, GLP1R inv ag inconclusive
COc1ccc(N(C)C(=O)c2ccc3nc(-c4ccccc4)c(-c4ccccc4)nc3c2)cc1	GLP1R inv ag 6.3µM
COc1ccc(N(CC(=O)NC2CC3CCC2C3)S(=O)(=O)c2ccc(C)cc2)cc1 (centres undefined)	GLP1R inv ag 10µM
CCCSc1ncc(Cl)c(C(=O)N2CCN(c3cccc(Cl)c3)CC2)n1	GLP1R inv ag inconclusive (no result: GLP1R ag)
Cc1c(C(=O)N2CC(C)OC(C)C2)oc2ccccc12 (centres undefined)	none
CCCCCCCCCOC(=O)C(CC(=O)O)N1CCOCC1 (centres undefined)	none
Cn1ncc(C(=O)N2CCN(c3ccc(F)cc3)CC2)c1C1CCN(C(=O)OC(C)(C)C)CC1	none (no result: GLP1R ag)
Cc1cc(NC(=O)CSc2nc(-c3ccc(Cl)cc3)cs2)no1	none
Cc1cccc(N(C)S(=O)(=O)c2ccc(-c3cc(C)no3)s2)c1	GLP1R inv ag 1µM
Cc1ccc(CSCCNC(=O)CCSc2ccccc2)cc1	GLP1R inv ag 10µM
Cc1nc(S(=O)(=O)N(C)c2ccccc2)c(C#N)c(C)c1Cl	GLP1R inv ag 5.6µM
CC1(c2ccc3ccccc3c2)NC(=O)N(CC(=O)N2CCN(c3ccccc3O)CC2)C1=O (centres undefined)	GLP1R inv ag 11.2µM
CCN(C(=O)c1ccc2c(c1)OCO2)C12CC3CC(CC(C3)C1)C2	GLP1R inv ag 11µM
O=C(OCc1nnc(-c2ccccc2)o1)c1ccc(-n2cnnn2)cc1	none
COc1cc(Cl)c(C)cc1NC(=O)CCCN1C(=O)C(c2ccccc2)Oc2cccnc21 (centres undefined)	GLP1R inv ag inconclusive
COc1ccc(-c2csc(NC(=O)c3ccccc3NS(=O)(=O)c3ccc(C)cc3)n2)cc1	GLP1R inv ag 4.5µM
CC1=Nc2cc(C(=O)NCCN3CCOCC3)ccc2Sc2c(C)ccc(C)c21	GLP1R inv ag inconclusive
CN(C)CCCN(C(=O)c1ccc(S(=O)(=O)N2CCCCCC2)cc1)c1nc2cc3c(cc2s1)OCO3	GLP1R inv ag 10µM
Cc1ccc(OC(C)C(=O)Nc2ccncc2)cc1 (centres undefined)	none
COCCn1c(C)cc(C(=O)CSc2nnc(C)s2)c1C	GLP1R inv ag 1.3µM
O=[N+]([O-])c1ccc(C=NN2CCCCCC2)cc1	GLP1R inv ag 11µM
CCN1CCN(C(c2cccnc2)c2c(NC(=O)c3ccco3)sc(C)c2C)CC1 (centres undefined)	GLP1R inv ag inconclusive
